{"source": "PubChem BioAssay (NCI)", "note": "The panel holds about 83,000 compounds, 20% with a hit somewhere; the sample as a whole holds those more often.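 Compound tested at a single concentration for 48 hours in 96-well plates; a percent growth value below 10 was scored as active.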 The source made the active and inactive calls.", "data": [{"tested_on": "COLO 205 colon", "test": "NCI-60 one-dose screen, 48 h (100 = growth as untreated, 0 = no growth, -100 = all killed)", "conditions": "10 µM", "values": [{"compound": "O=[N+]([O-])C1CC2C=CC1C2", "note": "(centres undefined)", "growth": "115% (inactive)"}, {"compound": "COc1ccc(C2CC(c3ccc(-c4ccccc4)cc3)=NN2c2ccc(S(N)(=O)=O)cc2)cc1", "note": "(centres undefined)", "growth": "83.8% (inactive)"}, {"compound": "O=C(Nc1cccc(F)c1)Nc1cccc(Cl)c1", "growth": "93.6% (inactive)"}, {"compound": "COc1cc(/C=C2\\C(=O)Nc3cc(C)c(O)cc32)cc(OC)c1OC", "growth": "69.1% (inactive)"}, {"compound": "COC(=O)c1ccc(Cn2ccc(=O)[nH]c2=O)cc1", "growth": "113% (inactive)"}, {"compound": "Nc1nc2c(ncn2C2OC3COP(=O)(O)OC4C(COP(=O)(O)OC2C3O)OC(n2cnc3c(N)ncnc32)C4O)c(=O)[nH]1", "note": "(centres undefined)", "growth": "98.1% (inactive)"}, {"compound": "COc1cccc(C(=O)NNc2nc(N3CCN(C4CCCCC4)CC3)nc(N3CCN(C(c4ccccc4)c4ccccc4)CC3)n2)c1", "growth": "14.2% (inactive)"}, {"compound": "O=C(CCCC(=O)N/N=C/c1cc(Cl)ccc1O)N/N=C\\c1cc(Cl)ccc1O", "growth": "16.3% (inactive)"}, {"compound": "COc1ccc2nc(/C=C/c3ccc(N(C)C)cc3)sc2c1", "growth": "145% (inactive)"}, {"compound": "O=c1cc(CSc2nnc(-c3ccccc3)n2-c2ccc(F)cc2)c2ccc3ccccc3c2o1", "growth": "91.3% (inactive)"}, {"compound": "O=C(O)CCCCSCCCCC(=O)O", "growth": "113% (inactive)"}, {"compound": "C#C[C@]1(O)CC[C@H]2[C@@H]3CC[C@H]4CC(F)(F)CC[C@]4(C)[C@H]3CC[C@@]21C", "growth": "90.9% (inactive)"}, {"compound": "O=C(OCC1OC(n2cc(C(F)(F)F)c(=O)[nH]c2=O)CC1OC(=O)c1ccc([N+](=O)[O-])cc1)c1ccc([N+](=O)[O-])cc1", "note": "(centres undefined)", "growth": "87.8% (inactive)"}, {"compound": "COC(=O)c1cnc2c(c1)Oc1ccc(Cl)cc1-c1cc(C)nn1-2", "growth": "71.5% (inactive)"}]}]}
